Test results taken from PubChem BioAssay (NCATS).
Where “and” joins values, the source holds several entries; their conditions need not be identical. Equal values may be shown once. Inconclusive results are not listed. Calls of active or inactive are those of the source. Calls come from the whole dose curve; as a rule, active = well fitted cell-killing curve with a large enough effect; inconclusive = small, poorly fitted or top-dose-only effect; inactive = flat fitted curve, though single readings scatter.
% is set by controls: 0 for no effect and ±100 for the full control effect; potency is the fitted concentration of half-maximal effect.

Test: Cellular viability qHTS for adrenocortical cancer (ACC) cell line SW-13 (AID 1963989); note: nearly all actives have a fitted effect of over 65% in size;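 for activity (max response): cells grown in serum-free medium with ITS supplement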
Details: SW-13 ACC cells viability, CellTiter-Glo, 48 h; activity (max response): stronger effect = lower value
Summary of the method: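 Luminescent ATP read-out (CellTiter-Glo, 20 min at room temperature) measured metabolically competent SW-13 cells after 48 h compound treatment. Final concentrations spanned up to 46 uM; bortezomib served as positive control.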
In the case of `Cc1ccccc1C(=O)N1CC/C(=N\OS(=O)(=O)O)c2ccc(Cl)cc21`, the activity (max response) is reported as 5.63% (inactive).
For `CCC[C@@H]1C[C@@H](C(=O)N[C@@H]([C@H]2O[C@H](SC)[C@H](O)[C@@H](O)[C@H]2O)[C@H](C)Cl)N(C)C1`, the activity (max response) was 5.6% (inactive).
For `COc1ccc(Cl)cc1-c1cc(=O)[nH]c(=S)n1CC(N)=O`, the activity (max response) was -3.52% (inactive).
In the case of `C[C@H]1C[C@@H]2[C@H]([C@@H](O)C[C@@]3(C)[C@H]2CC[C@]3(O)C(=O)CO)[C@@]2(C)C=CC(=O)C=C12`, the activity (max response) is reported as 8.4% (inactive) and 9.49% (inactive).
In the case of `Nc1ccc(S(=O)(=O)Nc2ccccc2)cc1`, the activity (max response) is reported as 5.64% (inactive).
For `CC(=O)Nc1ccc(S(=O)(=O)Nc2ccc([N+](=O)[O-])cc2)cc1`, the activity (max response) was 3.97% (inactive).
For `CC(=O)[C@@]1(O)CC[C@H]2[C@@H]3C[C@H](C)C4=CC(=O)CC[C@]4(C)[C@H]3CC[C@@]21C`, the activity (max response) was -1.82% (inactive).
In the case of `CCOc1ccc(-n2c([C@@H](C)N(Cc3cccnc3)C(=O)Cc3ccc(F)c(C(F)(F)F)c3)nc3ncccc3c2=O)cc1`, the activity (max response) is reported as -7.78% (inactive).
For `C#CCN(C)CCCOc1ccc(Cl)cc1Cl`, the activity (max response) was -17.3% (inactive).
In the case of `CCCCCCCCCCCCOCCO`, the activity (max response) is reported as 0.306% (inactive).
For `CCCCC[C@H](O)/C=C/[C@H]1[C@H](O)CC(=O)[C@@H]1CCCCCCC(=O)O`, the activity (max response) was 1.24% (inactive).
For `c1ccc(CCNc2nc(-c3ccccc3)cs2)cc1`, the activity (max response) was -5.01% (inactive).
For `CC(C)[N+](C)(CCOC(=O)C1c2ccccc2Oc2ccccc21)C(C)C`, the activity (max response) was -9.17% (inactive).
For `CCCCNc1ccc(C(=O)OCCN(CC)CC)cc1`, the activity (max response) was -7.77% (inactive).
In the case of `Cc1ccc(-c2ccc(C)cn2)nc1`, the activity (max response) is reported as -26.3% (inactive).
With `C/C(=C1\CCOC(=O)S1)N(C=O)Cc1cnc(C)nc1N` the activity (max response) was -4.19% (inactive).
In the case of `C=CC(=O)N1C[C@H](Nc2ncnc3[nH]ccc23)CC[C@@H]1C`, the activity (max response) is reported as -23.7% (inactive).
In the case of `N#C/C(=C1\SCC(c2ccccc2Cl)S1)n1ccnc1` (stereo not given), the activity (max response) is reported as -13.5% (inactive).
In the case of `CC(=O)OCC(=O)[C@@]1(O)[C@H](C)C[C@H]2[C@@H]3CCC4=CC(=O)C=C[C@]4(C)[C@@]3(F)[C@@H](O)C[C@@]21C`, the activity (max response) is reported as 2.72% (inactive).
In the case of `CCC(CC)C(c1ccc(Nc2nc3ccccc3s2)cc1)n1cncn1` (stereo not given), the Potency is reported as 22.4 µM (active).
For `CC#Cc1cncc(-c2ccc3c(c2)[C@@]2(N=C(C)C(N)=N2)C2(CCC(OC)CC2)C3)c1` (stereo not given in full), the activity (max response) was -4.31% (inactive).
In the case of `C[C@@H]1CCN(C(=O)CC#N)C[C@@H]1N(C)c1ncnc2[nH]ccc12`, the activity (max response) is reported as -8.3% (inactive).
For `C=CCN1C[C@H](C(=O)N(CCCN(C)C)C(=O)NCC)C[C@@H]2c3cccc4[nH]cc(c34)C[C@H]21`, the activity (max response) was 3.88% (inactive).
For `CCN(CC)CCNC(=O)c1c(C)[nH]c(/C=C2\C(=O)Nc3ccc(F)cc32)c1C`, the Potency was 18.4 µM (active).
With `CC(=O)N1CCN(c2ccc(NC(=O)Cc3cnc(-c4ccnc(F)c4)c(C)c3)nc2)CC1` the activity (max response) was 4.66% (inactive).
For `N[C@@H](Cc1cc(I)c(O)c(I)c1)C(=O)O`, the activity (max response) was 8.5% (inactive).
For `Cc1nnc(SCC2=C(C(=O)O)N3C(=O)[C@@H](NC(=O)Cn4cnnn4)[C@H]3SC2)s1`, the activity (max response) was 10% (inactive).
With `CN(C)CCN(C)C(=O)c1ccc(NC(=O)Nc2ccc(-c3nc(N4CCOCC4)c4ccn(CC(F)(F)F)c4n3)cc2)cc1` the Potency was 0.708 µM (active).
With `CCCC(=O)OC[C@@H](OC(=O)CCC)[C@@H](OC(=O)CCC)[C@H](Cn1c2nc(=O)[nH]c(=O)c-2nc2cc(C)c(C)cc21)OC(=O)CCC` the activity (max response) was -8.77% (inactive).
In the case of `CCOCOC[C@H](C[C@H](C)C(=O)NO)NC(=O)c1ccc(Oc2ccccc2)cc1`, the activity (max response) is reported as -8.03% (inactive).
For `C[C@]12CC[C@@H]3c4ccc(O)cc4CC[C@H]3[C@@H]1C[C@@H](O)[C@@H]2O`, the activity (max response) was -7.09% (inactive).
With `C[C@]12CC[C@@H]3c4ccc(O)cc4CC[C@H]3[C@@H]1CCC2=O` the activity (max response) was -14.1% (inactive).
For `CCCCOCCOCCOCc1cc2c(cc1CCC)OCO2`, the activity (max response) was 0.496% (inactive) and -9.13% (inactive).
For `CCc1oc2ccccc2c1C(=O)c1cc(Br)c(O)c(Br)c1`, the Potency was 7.31 µM (active).
With `OC[C@H]1O[C@@H](Oc2cc(O)cc(/C=C/c3ccc(O)cc3)c2)[C@H](O)[C@@H](O)[C@@H]1O` the activity (max response) was 7.59% (inactive).
For `COc1cc(/C=C(\C#N)C(=O)Nc2nnc(C(F)(F)F)s2)ccc1OCc1ccc(C(F)(F)F)cc1C(F)(F)F`, the activity (max response) was -15.8% (inactive).
With `O=C1[C@@H]2[C@H]3CC[C@H](C3)[C@@H]2C(=O)N1CCCCN1CCN(c2ncccn2)CC1` the activity (max response) was 6.58% (inactive).
With `OC1CCC(Oc2cccc3cnc(Nc4ccc5nc[nH]c5c4)nc23)CC1` (stereo not given) the Potency was 7.94 µM (active).
With `COC(=O)C1=C(C)NC(C)=C(C(=O)OCCc2ccc(N3CCN(C(c4ccccc4)c4ccccc4)CC3)cc2)C1c1cccc([N+](=O)[O-])c1` (stereo not given) the activity (max response) was 7.28% (inactive).
In the case of `COc1ccc2c(c1)c(CC(=O)OC/C=C(\C)CC/C=C(\C)CCC=C(C)C)c(C)n2C(=O)c1ccc(Cl)cc1`, the activity (max response) is reported as 2.52% (inactive).
